Rows were chosen to be rich in hits. Some 11% of all compounds tested hit in one or more screens of this group.
PI5P4Ka inh = PI5P4K alpha (human) kinase inhibition; P48426; PI5P4Kalpha enzyme, ADP-Glo luminescence, 60 min; hits give low values; max response, %; 1.2% of 330,000 active; AID 652105; active = max response of -50% or lower; inconclusive = between -30% and -50%; inactive = -30% or higher; also: value at the top dose of about 77 µM; % is scaled to controls: 0 for no effect and ±100 for the full control effect
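PI5P4Kalpha ADP-Glo assay; 5 microM ATP final; 60 min RT reaction; HEPES pH 7.4/EGTA/CHAPS, 5% DMSO; controls lacking substrate or enzyme; luminescent end-point.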
BAZ2B block = blocks human BAZ2B | Q9UIF8 | AlphaScreen BAZ2B-H3K14Ac peptide displacement | Potency, µM (series often up to 114 µM), for inactives: at the top dose activity change, negative = inhibition, actives largely listed as inhibitors | 4.4% of 360,000 active | AID 504333; also: potency is read from the fitted curve at half-maximal effect; % is scaled to controls: 0 for no effect and ±100 for the full control effect; nearly all actives have a fitted effect of over 60% in size
Target sequence (Q9UIF8 whole entry, looked up): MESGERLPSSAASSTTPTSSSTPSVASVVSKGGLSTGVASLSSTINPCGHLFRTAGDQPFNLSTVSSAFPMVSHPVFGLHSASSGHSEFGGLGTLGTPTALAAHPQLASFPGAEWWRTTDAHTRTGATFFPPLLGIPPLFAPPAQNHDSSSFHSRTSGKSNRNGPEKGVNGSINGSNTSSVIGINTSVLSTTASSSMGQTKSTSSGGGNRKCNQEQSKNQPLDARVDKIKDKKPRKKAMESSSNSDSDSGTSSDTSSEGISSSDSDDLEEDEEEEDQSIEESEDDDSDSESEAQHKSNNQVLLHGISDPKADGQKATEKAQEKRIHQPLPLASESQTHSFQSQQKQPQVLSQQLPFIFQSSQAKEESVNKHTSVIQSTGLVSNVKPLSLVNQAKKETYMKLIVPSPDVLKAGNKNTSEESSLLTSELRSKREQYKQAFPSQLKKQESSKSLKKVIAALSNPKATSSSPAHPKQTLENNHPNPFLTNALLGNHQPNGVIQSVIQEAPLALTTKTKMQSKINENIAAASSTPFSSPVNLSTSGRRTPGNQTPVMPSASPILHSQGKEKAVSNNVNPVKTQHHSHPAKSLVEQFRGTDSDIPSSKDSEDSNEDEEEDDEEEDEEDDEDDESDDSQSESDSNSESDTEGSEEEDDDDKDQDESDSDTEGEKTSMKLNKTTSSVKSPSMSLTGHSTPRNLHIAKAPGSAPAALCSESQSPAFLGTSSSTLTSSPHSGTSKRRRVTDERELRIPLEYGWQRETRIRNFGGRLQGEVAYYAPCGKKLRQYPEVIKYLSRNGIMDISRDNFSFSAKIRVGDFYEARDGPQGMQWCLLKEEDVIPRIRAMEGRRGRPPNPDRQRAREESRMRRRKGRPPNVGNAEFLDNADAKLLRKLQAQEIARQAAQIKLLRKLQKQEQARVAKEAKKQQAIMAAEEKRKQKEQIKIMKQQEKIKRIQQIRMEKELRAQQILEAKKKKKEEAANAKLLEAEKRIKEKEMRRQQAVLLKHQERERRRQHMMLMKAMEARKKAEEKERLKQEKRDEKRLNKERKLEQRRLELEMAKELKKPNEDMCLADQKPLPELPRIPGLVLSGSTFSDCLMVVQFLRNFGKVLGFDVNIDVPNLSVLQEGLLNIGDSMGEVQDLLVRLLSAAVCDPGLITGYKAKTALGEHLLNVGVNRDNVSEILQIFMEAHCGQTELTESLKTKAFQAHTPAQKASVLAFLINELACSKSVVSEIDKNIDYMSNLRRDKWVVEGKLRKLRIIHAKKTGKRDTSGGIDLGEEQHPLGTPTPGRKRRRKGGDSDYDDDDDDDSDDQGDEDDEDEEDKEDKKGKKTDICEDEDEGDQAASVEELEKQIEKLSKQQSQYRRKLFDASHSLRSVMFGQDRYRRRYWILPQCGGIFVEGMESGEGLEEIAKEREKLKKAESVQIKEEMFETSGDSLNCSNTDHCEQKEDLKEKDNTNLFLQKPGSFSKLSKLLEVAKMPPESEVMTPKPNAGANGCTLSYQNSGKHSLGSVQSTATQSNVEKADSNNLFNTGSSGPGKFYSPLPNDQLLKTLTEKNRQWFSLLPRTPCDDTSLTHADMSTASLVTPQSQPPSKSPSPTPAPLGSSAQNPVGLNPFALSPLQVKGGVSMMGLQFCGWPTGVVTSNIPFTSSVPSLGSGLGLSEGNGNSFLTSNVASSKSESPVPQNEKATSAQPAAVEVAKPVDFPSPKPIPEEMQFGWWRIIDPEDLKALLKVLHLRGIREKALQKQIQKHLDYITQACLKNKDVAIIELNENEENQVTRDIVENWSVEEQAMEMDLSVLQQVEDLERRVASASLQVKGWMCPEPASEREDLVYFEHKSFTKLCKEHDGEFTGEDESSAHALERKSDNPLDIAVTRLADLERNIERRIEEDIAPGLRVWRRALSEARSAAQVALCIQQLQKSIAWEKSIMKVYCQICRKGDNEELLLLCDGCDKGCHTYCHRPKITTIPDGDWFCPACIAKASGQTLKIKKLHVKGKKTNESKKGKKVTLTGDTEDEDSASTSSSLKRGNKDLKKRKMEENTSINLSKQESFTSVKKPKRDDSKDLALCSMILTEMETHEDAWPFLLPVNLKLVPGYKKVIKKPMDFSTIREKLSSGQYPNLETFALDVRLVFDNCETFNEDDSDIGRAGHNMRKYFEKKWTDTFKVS
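AlphaScreen displacement of biotin-H3(5-23)K14Ac peptide (50 nM final) from BAZ2B (50 nM final) in PBS pH 7.4, 0.01% Tween-20; complex preformed 30 min RT, then compounds (top 110 uM) 30 min RT, beads 20 min dark.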
HP1b chromo inh = HP1-beta chromodomain-methylated histone interaction inhibition | AlphaScreen HP1-beta / biotin-H3K9me3 peptide binding | AID 540317 | 0.56% of 390,000 active | P83916 | Potency, µM (highest dose often 114 µM), for inactives: top-dose activity change, negative = inhibition, most hits filed as inhibitors; also: potency is read from the fitted curve at half-maximal effect; nearly all actives have a fitted effect of over 70% in size
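Compound inhibition of the preformed complex between 50 nM HP1-beta and 50 nM biotinylated H3K9me3 peptide was read by AlphaScreen. Buffer was PBS pH 7.4 with 0.01% Tween-20. Incubations ran 30 min at room temperature, with 10 ug/mL donor/acceptor beads.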
JMJD2A Tudor inh = inhibitors of human JMJD2A Tudor domain; 4.4% of 390,000 active; Potency, µM (doses to about 114 µM), inactives show at the highest dose activity change, negative = inhibition, most hits filed as inhibitors; O75164; AlphaScreen JMJD2A-Tudor / H3K4me3 peptide binding; also: potency is read from the fitted curve at half-maximal effect; % is scaled to controls: 0 for no effect and ±100 for the full control effect; nearly all actives have a fitted effect of over 50% in size
L3MBTL1 inh = L3MBTL1 (human) inhibition; AID 485360; AlphaScreen L3MBTL1–H3K9me1 peptide binding; Potency, µM (top dose mostly 57.1 µM), inactives show at the highest dose activity, negative = inhibition, most hits filed as inhibitors; 0.66% of 230,000 active; Q9Y468; also: potency is read from the fitted curve at half-maximal effect; % is scaled to controls: 0 for no effect and ±100 for the full control effect; nearly all actives have a fitted effect of over 60% in size
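Displacement of a biotinylated histone H3(1-15) peptide monomethylated at Lys9 (75 nM) from L3MBTL1 (50 nM) was measured by AlphaScreen after a 30 min room-temperature compound incubation; cefsulodin titration served as intraplate control.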
G9a block = inhibitors of human histone lysine methyltransferase G9a. G9a H3K9 monomethylation, AlphaScreen, 2 h. 8.8% of 350,000 active. Potency, µM (series often up to 102 µM), inactives show at the highest dose activity, negative = inhibition, usual class: inhibitors; also: potency is read from the fitted curve at half-maximal effect; % is scaled to controls: 0 for no effect and ±100 for the full control effect; nearly all actives have a fitted effect of over 75% in size
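AlphaScreen detection with an anti-monomethyl H3K9 antibody quantified product after a 2 h room-temperature reaction containing 500 nM biotinylated H3K9 peptide, 20 µM SAM and 20 nM enzyme, which had been preincubated 15 min with compound.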
An asterisk follows results filed as active; ? = inconclusive; / = not tested or not shown; ! = not confirmed by another sample; [ ] = dose if it differs, or a comment. Unless noted, calls follow the shape of the dose curve; as a rule, active = well fitted inhibition curve with a large enough effect; inconclusive = small, poorly fitted or top-dose-only effect; inactive = no such curve, though single readings can be large or run the other way.

SMILES	PI5P4Ka inh	BAZ2B block	HP1b chromo inh	JMJD2A Tudor inh	L3MBTL1 inh	G9a block
O=C(NC(=S)Nc1cccc2cnccc12)c1ccccc1	0	0%	39%	-9%	-9%	40µM*
Cc1cc(C)nc(NS(=O)(=O)c2cccs2)c1	-14	-4%	8%	-6%	10%	56µM*
Cc1ccc(CN2C(=O)C(O)(CC(=O)c3ccc(C)cc3)c3ccccc32)cc1 (stereo unspecified)	/	13µM*	?	50µM*	/	11µM*
COc1ccccc1-c1nnc(SCc2ccccn2)n1C	/	5%	5%	-1%	4%	20%[12.7 µM]
Cc1ccc(N=C2c3ccccc3C(=O)C2[N+](=O)[O-])cc1C (stereo unspecified)	-17	-27%	17%	-27%	/	40µM*
O=C(O)C1CSC(c2ccco2)N1 (stereo unspecified)	-80*	50µM*	40µM*	-22%[11.4 µM]	44%	3.2µM*
Cc1cc(OCCCCn2ccnc2)cc(C)c1Cl	-10	?	0%	?	/	8.9µM*
O=C(O)/C(=C/c1ccco1)NC(=O)c1ccc(Br)o1	6	-5%	13%	-26%	?	45µM*
O=C(COC(=O)C1CCN(c2ccc(C(F)(F)F)cn2)CC1)Nc1ccc(F)cc1[N+](=O)[O-]	8	?	?	?	-20%	11µM*
Cc1ccc(CCNS(=O)(=O)c2cc(-c3cc(C)no3)ccc2C)cc1	/	-3%	74%	10%	/	0%[59 µM]
O=S(=O)(NC(=S)NC1CCCCC1)c1cccs1	?	-25%	0%	-13%	1%	20µM*
O=C(N/N=C(\Cc1ncc[nH]1)c1ccccc1)c1ccccc1	/	-1%	/	/	/	5%[59 µM]
COc1ccc(C(=O)CCN2CCCCCC2)cc1	/	-7%	25%	-8%	1%	8.9µM*
Cc1ccc(-n2nnc(C(=O)Nc3cc(F)ccc3F)c2C)cc1F	/	6%	62%	-12%	/	-12%[59 µM]
c1ccc(CNc2ccc3c(c2)ncn3C2CCCCC2)nc1	/	20µM*	-18%	25µM*	?	7.9µM*
O=C(CSc1nc2c([nH]c3ccccc32)c(=O)n1-c1cccc(Cl)c1)N1CCCC1	/	-19%	27%[57 µM]	-15%	/	-5%[59 µM]
Cc1cc(/C=N/NC(N)=S)c(C)n1-c1cccc(Cl)c1	-4	?	?	?	-14%	45µM*
CCN1CCc2c(C#N)c(N3CCCCC3)nc(NCc3ccccc3)c2C1	-4	56µM*	-20%	?	/	?
CC(C)=CC(=O)OCC(=O)Nc1ncc(Cl)c(C)c1Cl	/	?	16%	-18%	-26%	28%[12.7 µM]
COc1ccc(/C=C/C(=O)N/C(=C\c2ccco2)C(=O)NCCc2nc3ccccc3[nH]2)cc1	-3	?	-11%	?	-7%	45µM*
CCCCNC(=S)NCCCc1cnc[nH]1	/	/	/	-18%	/	/
C[C@@H]1C(=O)N(S(=O)(=O)c2ccc([N+](=O)[O-])cc2)[C@H]1c1ccccc1	/	/	17%	-19%	/	/
O=c1cc(CN2CCc3ccccc32)nc2sccn12	-7	-5%	?	18µM*	/	32µM*
CCOC(=O)c1c(C)sc(-c2c(-c3cc(C)ccc3C)[nH]c3c2c(=O)n(C)c(=O)n3C)c1O	/	79µM*	5%	?	/	?
C[C@@]12C=Cc3occc3C1CC[C@@]13C[C@@H](CCC12)[C@@](O)(CO)C3 (stereo partly specified)	/	/	/	/	/	14µM*
SMILES	PI5P4Ka inh	BAZ2B block	HP1b chromo inh	JMJD2A Tudor inh	L3MBTL1 inh	G9a block
COc1cc(/C=C2/SC(=Nc3ccc(O)cc3)NC2=O)cc(OC)c1O	-51*	11%	0%	-12%	?	-39%
CCN1C(=O)C(=O)c2cc(C)ccc21	6	/	19%	-22%	-1%	/
Cn1c(=O)c(=O)n(C)c2cc(N3CCCC3)c(NC(=O)c3ccccc3Cl)cc21	/	-15%	26%	7%	/	-40%[59 µM]
Cc1ccc(Cn2c(CN3CCN(c4cccc(Cl)c4)CC3)nc3c2c(=O)n(C)c(=O)n3C)cc1	/	/	6%	?	/	?
COc1ccc2c(c1)c1c(c(=O)n(Cc3ccccc3)c(=O)n1CC(=O)Nc1ccccc1F)n2C	/	-14%	19%	-7%	/	-32%[59 µM]
O=C(CNC(=O)c1sc2ccccc2c1Cl)NCc1ccccc1	-5	-17%	28%	-7%	/	16%
COc1ccc(CCNC(=O)C(=O)NCCCN2CCOCC2)cc1	0	-28%	22%	-6%	-28%	-8%[59 µM]
O=C(c1cccs1)N1CCN(Cc2ccccc2[N+](=O)[O-])CC1	-15	56µM*	?	?	0%	11µM*
N/C(=N\OS(=O)(=O)c1ccc(Cl)cc1)c1ccncc1	/	7%	-17%	-15%	/	2.5µM*
CCOC(=O)N1CCC(NS(=O)(=O)c2ccc(C)c(Cl)c2)CC1	-1	-7%	19%	-7%	-4%	-24%
Cc1ccc(OCCNc2cc(N3CCN(CCO)CC3)ccc2[N+](=O)[O-])cc1C	3	32µM*	?	?	-29%	?
Cc1cccc(N2CCN(C(=O)C3CCCN(S(=O)(=O)c4ccc5c(c4)oc(=O)n5C)C3)CC2)c1C (stereo unspecified)	/	-21%	9%	?	/	-12%[59 µM]
O=C(CN1CCOCC1)Nc1ccc(Oc2ccc(NC(=O)CN3CCOCC3)cc2)cc1	/	-3%	24%	-4%	-9%[11.4 µM]	11µM*
COc1cc(/C=N/NC(=O)c2ccc(N)cc2)ccc1OC(=O)c1cccc(C)c1	-15	?	-23%	?	/	-9%
Cc1ccc(C)n1-c1nnc(N2CCCC(C(=O)Nc3ccc(C(C)C)cc3)C2)s1 (stereo unspecified)	/	-6%	2%	-16%	/	7%[59 µM]
COc1ccc(N2C(=NC(=O)C3CCCCC3)SC3CS(=O)(=O)CC32)cc1 (stereo unspecified)	-3	-2%[57.1 µM]	33%	-3%	/	16%
Cc1ccc(NC(=O)CN2C(=O)c3ccccc3Sc3ncccc32)c(C)c1	/	-23%	1%	-21%	/	-41%[59 µM]
Cc1ccc2c(CNCCc3ccccc3)c(C(=O)O)n(Cc3ccccc3C)c2c1	/	-9%	29%	-14%	/	-36%[59 µM]
CCn1c(NCc2ccc(OC)c(OC)c2)nc2ccccc21	/	-2%	29%	-4%	/	-42%[59 µM]
COC(=O)c1ccccc1NC(=O)C1=C(C)C(=O)OC12CCC(C)CC2 (stereo unspecified)	/	12%	40%	11%	/	3%[59 µM]
Cc1ccc(C(=O)NCC(=O)OC(C(=O)Nc2cc(C(F)(F)F)ccc2Cl)c2ccccc2)cc1 (stereo unspecified)	/	/	/	-20%	/	/
Fc1ccc(/C=N/n2c(C3CCCCC3)n[nH]c2=S)cc1	-1	-38%	?	56µM*	/	7.1µM*

Screening results from PubChem BioAssay.
